Source: PubChem BioAssay (several laboratories)
In the library only some 4.7% were active in any assay of this set; here they are far more common.
MPTP inh: mitochondrial permeability transition pore inhibitors, primary screen, biochemical, isolated mouse mitochondria, absorbance; inhibition, % at 10 µM; 360,000 compounds, 1.4% hits; Ca2+ swelling absorbance, 30 min;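 active means inhibition of 50% or more, scaled per plate between neutral and stimulator controls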;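 further: 0% = DMSO wells given calcium and 100% = 1 mM EGTA wells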
Pemphigus Ab inh: inhibitors of pemphigus antibody binding to DSG3, primary screen, biochemical, bead-based, flow cytometry, scFv-GFP. Desmoglein-3 (Homo sapiens), P32926. DSG3-coupled beads, scFv-anti-DSG3-GFP binding; active compounds read low. binding (percent of control), % at 10 µM. 310,000 compounds, 0.48% hits. AID 588358, 2011;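 active means binding more than 3 SD below its plate's average and above zero; inconclusive means below that plate limit but binding exactly zero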;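 further: hits lower antibody fragment binding to DSG3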
ADAM10 inh: human ADAM10 inhibitors, primary screen, biochemical, QFRET, HTS; recombinant ADAM10, EDANS/DABCYL FRET peptide cleavage, 3 h; inhibition, % at 7 µM; 370,000 compounds, 0.62% hits;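 active means inhibition above a per-campaign cutoff equal to the mean of compounds falling between control-based bounds plus 3 SD, cut at about 20% in these data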;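 further: 0% = DMSO wells while the 100% control is not disclosed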
rCAG RNA binder: binders of r(CAG) RNA repeats, primary screen, biochemical, fluorescence. r(CAG) RNA repeat, TO-PRO-1 dye displacement fluorescence. 370,000 compounds, 1.3% hits. AID 651821, 2012. inhibition, % at 3 µM;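 active means inhibition above the plate cutoff, the mean of all test compounds on that plate plus 3 SD, cut at about 35% in these data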;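 further: 0% = DMSO alone and 100% = 100 µM mitoxantrone as full dye displacement; higher means more dye released from RNA so lower well fluorescence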
ADAM17 inh: ADAM17 inhibitors, primary screen, biochemical, QFRET; recombinant ADAM17, EDANS/DABCYL FRET peptide cleavage; inhibition, % at 6.95 µM; 370,000 compounds, 0.83% hits;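 active means inhibition above the mean of compounds lying between control limits plus 3 SD, set per campaign, cut at about 8.5% in these data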;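 further: 0% = DMSO-only wells as the low control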
KLK7 zymogen act: proKLK7 zymogen activators, primary screen, biochemical, fluorescence intensity | Kallikrein-7 (Homo sapiens), P49862 | purified proKLK7, EDANS-DABCYL substrate fluorescence; 100% is mature enzyme control, 0% vehicle | activation, % at 7 µM | 370,000 compounds, 0.9% hits | AID 652039, 2013;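 active means activation above the mean of all tested compounds plus 3 SD, computed per campaign excluding outliers beyond control limits, cut at about 13% in these data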
MPTP counter: fluorescence retest of MPTP screen hits in isolated mitochondria, single concentration. shares compounds with MPTP inh. membrane potential, Rhodamine 123 fluorescence. inhibition, % at 10 µM. 5,000 compounds, 78% hits. AID 624504, 2012; in the data active means inhibition above about 22%;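 further: 0% = DMSO vehicle and 100% = positive control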
MPTP abs DR: mitochondrial permeability transition pore inhibitors, dose response, biochemical, absorbance, uHTS hits; 780 compounds, 58% hits; shares compounds with MPTP inh; IC50, µM; isolated mitochondria swelling; AID 651561, 2012; in the data active means IC50 below about 20 µM
MPTP counter DR: fluorescent counter-screen in isolated mitochondria, dose response, counter-screen for MPTP inhibitor project, biochemical, fluorescence, uHTS hits; shares compounds with MPTP inh; isolated mitochondria counterscreen, fluorescence read-out; IC50, µM; 780 compounds, 49% hits; AID 651564, 2012; in the data active means IC50 below about 80 µM
Starred values were filed as active, the others as inactive; i = inactive; ? = inconclusive; . = no result given.

SMILES	MPTP inh	Pemphigus Ab inh	ADAM10 inh	rCAG RNA binder	ADAM17 inh	KLK7 zymogen act	MPTP counter	others
Cc1cc(Cl)ccc1NC(=O)NC1CCN(S(=O)(=O)c2ccc(F)cc2)CC1	59*	100	-3	6	-1	0	76*
COc1ccc(-c2ccc(C(=O)Nc3ccc(Cl)cc3)c3occc23)c(C)c1	1	.	-8	7	1	-21	.
O=C(CCc1ccccc1)Nc1ccc(S(=O)(=O)Nc2nccs2)cc1	-1	99	-6	21	1	0	.
Nc1[nH]c(C(=O)c2ccccc2)c(-c2ccc(Cl)cc2)c1C(=O)c1c[nH]c2ccc(F)cc12	.	.	0	11	-2	0	.
Cc1cccc2cc(C3CC(c4ccco4)=NN3S(C)(=O)=O)c(Cl)nc12 (stereo not drawn)	0	91	9	4	1	0	.
O=C(Nc1nc(-c2ccccn2)cs1)c1ccc(Br)s1	54*	.	-7	3	-3	0	-3
Cc1cc(C(=O)O)c(C)o1	.	.	-3	0	1	1	.
S=C(NCCc1ccccc1)Nc1cnc2ccccc2c1	77*	87	-3	3	-3	0	78*
COc1ccc(NC(=S)NC(NC(=O)c2ccccc2Cl)C(Cl)(Cl)Cl)c([N+](=O)[O-])c1 (stereo not drawn)	66*	96	3	21	3	0	66*
OC(COc1ccc(Cl)cc1)CN1C2=NCCCN2c2ccccc21 (stereo not drawn)	70*	103	-6	6	-2	0	-7	MPTP abs DR=18*;MPTP counter DR=>80
CCCCC[C@H](O)/C=C/C1C(=O)C=C[C@H]1C/C=C\CCCC(=O)OC (stereo partly drawn)	2	101	8	3	4	0	.
Cc1cccc(NC(=O)CSc2nsc(SCC(=O)Nc3cccc(C)c3)c2C#N)c1	36	106	0	10	-7	0	.
CC(c1ccco1)N(C(=O)c1ccccc1NS(=O)(=O)c1cccc([N+](=O)[O-])c1)c1ccccn1 (stereo not drawn)	51*	109	.	.	.	.	78*
CCOC(=O)CCCNC(=O)COC(=O)c1cc(C)cc(C)c1	4	98	5	-7	-2	0	.
CCOC(=O)C1=C(C)N=c2s/c(=C\c3ccc(C(=O)O)cc3)c(=O)n2C1c1ccc(F)cc1 (stereo not drawn)	1	78	-4	6	-5	1	.
Cc1ncc([N+](=O)[O-])n1CCOC(=O)Nc1ccc([N+](=O)[O-])cc1	77*	92	-13	-1	-4	-1	71*
CCOC(=O)c1cccc(OCC(O)CNCCOc2ccccc2F)c1 (stereo not drawn)	74*	109	3	0	-4	0	-12	MPTP abs DR=8.9*;MPTP counter DR=>80
COc1ccc(NC(=S)NC(NC(=O)c2cccc3ccccc23)C(Cl)(Cl)Cl)c([N+](=O)[O-])c1 (stereo not drawn)	70*	83	13	29	8	-1	55*
COCc1[nH]nc2c1C(c1ccc(Br)cc1)N(Cc1ccccc1)C2=O (stereo not drawn)	.	.	4	2	1	0	.
O=C(CCSc1nc2ccccc2s1)N/N=C/c1c(O)ccc2ccccc12	77*	94	-1	7	-4	0	63*
Cc1ccc(NC(=O)NNC(=O)c2cc3ccccc3cc2O)cc1	0	111	-5	20	-10	1	.
Cc1cccc(OCC(=O)Nc2nc3ccc([N+](=O)[O-])cc3s2)c1	67*	109	6	8	3	1	87*
O=C(Nc1ccc(-n2ccc(C(F)(F)F)n2)cc1)Nc1cccc(Cl)c1	75*	115	12	12	6	0	65*
O=C(CN(C(=O)c1ccccc1Cl)C1CCCCC1)Nc1ccc(Cl)c([N+](=O)[O-])c1	88*	102	10	4	3	0	80*
CN1CCN(c2cc3c(c4c2[nH]c2ccccc24)C(=O)CC(C)(C)C3)CC1	84*	106	-337	3	-88	10	-42
SMILES	MPTP inh	Pemphigus Ab inh	ADAM10 inh	rCAG RNA binder	ADAM17 inh	KLK7 zymogen act	MPTP counter	others
Oc1ccccc1-c1cnc2cccnn12	0	.	-41	0	-10	8	.
O=C(Nc1ccc(S(=O)(=O)Nc2nccs2)cc1)c1ccc(F)cc1	-1	.	7	8	-4	-1	.
Cc1oc(-c2cc(Cl)cc(Cl)c2)cc1C(=O)NCCc1ccccc1	93*	104	7	6	2	0	78*
CC(C)(C)NC(=O)C[C@H]1C[C@H](C(=O)N2CCCCC2)[C@@]2(CCc3ccccc3)c3[nH]c4cc(-c5ccco5)ccc4c3CCN2C1=O	0	98	-471	22	-140	-17	.
Cc1noc(C)c1-c1ccc(C(=O)NCc2cccs2)c2occc12	1	.	-17	0	-3	0	.
CCCCCCCC1CC(CSC(=N)N)OC1=O (stereo not drawn)	97*	105	-10	8	-4	-1	-5	MPTP abs DR=6.3*;MPTP counter DR=52*
Cc1cc(C)cc(N(CCC#N)C(=O)COC(=O)c2ccc(OCc3c(C)noc3C)cc2)c1	0	94	15	-4	7	-1	.
O=C(CCc1ccccc1)NC(NC(=S)Nc1ccc(Cl)cc1)C(Cl)(Cl)Cl (stereo not drawn)	94*	106	10	5	0	0	82*
C=CCN=c1scc(-c2ccc3c(c2)NC(=O)CO3)n1/N=C(\C)c1ccccn1	95*	97	-3	-2	-3	-1	62*
Cc1cccc(-c2nc(CSCC(=O)N3CCN(c4ccccn4)CC3)c(C)o2)c1	78*	96	5	-8	1	-1	63*
C#CCNC(=O)C[C@H]1C[C@@]2(C(=O)OCC)CCCC3=C2N(CCC3)C1=O	.	.	-2	2	-3	0	.
CN(C)S(=O)(=O)c1cc(NC(=O)CSc2ncc(C(F)(F)F)cc2Cl)ccc1Cl	74*	.	0	0	-3	1	86*
O=C(O)CCC(=O)N1N=C(c2ccc(Br)cc2)CC1c1cccs1 (stereo not drawn)	81*	101	-4	8	-3	-1	3	MPTP abs DR=>100;MPTP counter DR=>80
COc1cccc(/C=N/n2c(-c3cc(C)[nH]n3)n[nH]c2=S)c1	-5	.	3	-3	-3	-1	.
Fc1cc(F)c(C2SCCN2C(=S)Nc2cccc(C(F)(F)F)c2)c(F)c1 (stereo not drawn)	74*	106	12	5	0	0	93*
